Measured values as given in PubChem BioAssay (Tox21).
Records with an inconclusive call do not appear. Activity calls are given as the source filed them. Unless noted, calls come from the whole dose curve; as a rule, active = well fitted curve in the direction sought with a large enough effect in the repeat runs; inconclusive = weak or mixed curves; inactive = no such curve, though single readings can be large; an effect the other way counts as inactive or inconclusive.

Experiments:
[1] = qHTS assay to identify small molecule HDAC inhibitors (AID 1259364); note: top concentration of the series differs between compounds; nearly all actives have a fitted effect of over 45% in size
Procedure, shortened: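 Wild-type HCT-116 cells, plated overnight at 37 C, exposed to compounds 2 hr at 37 C; luminogenic HDAC-Glo substrate then added 30 min at room temperature. Luminescence reports relative endogenous class I/II HDAC activity.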

[2] = qHTS assay to identify small molecule HDAC inhibitors - cell viability counter screen (AID 1259365); note: series mostly up to about 92 µM; nearly all actives have a fitted effect of over 50% in size
Procedure, shortened: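 HCT-116 (wild type), 1,500 cells/well, overnight 37C/5% CO2; compound in DMSO 2hr; CellTiter-Glo 30min RT; luminescence read.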

[3] = qHTS assay to identify small molecule agonists of the sonic hedgehog signaling (Shh) pathway - cell viability counter screen (AID 1259366); note: nearly all actives have a fitted effect of over 50% in size; note: potency is the fitted concentration of half-maximal effect
Procedure, shortened: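 CellTiter-Fluor fluorescence read-out, 1 hr at 37C, added after 23hr compound exposure. Cells: 3T3 Gli1-Luc, an NIH/3T3 clone with stably integrated Gli1-Luc reporter, plated 4hr before compound.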

[4] = qHTS assay to identify small molecule antagonists of the sonic hedgehog signaling (Shh) pathway - cell viability counter screen (AID 1259367); note: nearly all actives have a fitted effect of over 55% in size; note: potency is the fitted concentration of half-maximal effect
Procedure, shortened: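 After a 4 hr settling period, 3T3 Gli1-Luc cells were treated with DMSO-dissolved chemicals and conditioned medium, kept 24 hr at 37C in 5% CO2, and assayed for viability by CellTiter-Fluor fluorescence following 1 hr reagent incubation.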

[5] = qHTS assay to identify small molecule antagonists of the sonic hedgehog signaling (Shh) pathway (AID 1259369; calls by dose curve; note: nearly all actives have a fitted effect of over 45% in size)
Procedure, shortened: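 NIH/3T3-derived Gli1-Luc reporter cells plated 4 h, dosed with compound, then stimulated with conditioned medium for 24 h at 37 C. Firefly luciferase luminescence read after 30 min with detection reagent at room temperature.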

[6] = qHTS assay to identify small molecule agonists of the androgen receptor (AR) signaling pathway in the presence of an antagonist - cell viability counter screen (AID 1259379); note: nearly all actives have a fitted effect of over 25% in size; note: potency is the fitted concentration of half-maximal effect;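 for activity change, negative = cytotoxicity: MDA-kb2 human breast cancer cells carrying an MMTV luciferase reporter; series mostly up to about 92 µM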
Procedure, shortened: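 MDA-kb2 cells (MMTV-luciferase, AR/GR), 3,000/well, 5 h attachment, then 3.0 µM nilutamide (final) and compounds at 15 concentrations. Viability by CellTiter-Fluor fluorescence after 16 h at 37 °C, 0% CO2, in the reporter wells.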

[7] = qHTS assay to identify small molecule agonists of the estrogen receptor beta (ER-beta) signaling pathway - cell viability counter screen (AID 1259380); note: nearly all actives have a fitted effect of over 30% in size
Procedure, shortened: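 ER-beta-UAS-bla HEK293T cells in medium with 2% charcoal-stripped FBS, pre-incubated 6 hr, then treated 16 hr at 37C. Cytotoxicity read in the same wells by CellTiter-Glo luminescence after 30 min at room temperature.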

[8] = qHTS assay to identify small molecule antagonists of the estrogen receptor beta (ER-beta) signaling pathway - cell viability counter screen (AID 1259382); note: series mostly up to about 92 µM; nearly all actives have a fitted effect of over 55% in size
Procedure, shortened: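 ER-beta-UAS-bla HEK293T cells in 2% charcoal-stripped FBS medium, treated with compound plus 1 nM 17-beta-estradiol for 16 h at 37C. Viability read by CellTiter-Glo luminescence after 30 min at room temperature in the same wells.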

[9] = target: Estrogen receptor (Homo sapiens) (UniProt P03372); assay: qHTS assay to identify small molecule agonists of the estrogen receptor alpha (ER-alpha) signaling pathway in the presence of an antagonist (AID 1259383; calls by dose curve; note: top concentration of the series differs between compounds; nearly all actives have a fitted effect of over 15% in size)
Procedure, shortened: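 VM7Luc4E2 cells express endogenous full-length ER-alpha with an ERE-luciferase reporter and were hormone-deprived for 5 days. Compounds at 15 concentrations were added with 10.0nM ICI-182,780 for 22hr at 37C. Luminescence was read with ONE-Glo.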

[10] = qHTS assay to identify small molecule agonists or antagonists of the thyroid stimulating hormone receptor (TSHR) signaling pathway - wild type cell line counter screen (AID 1259384; calls by dose curve)
Procedure, shortened: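 Wild-type HEK293 cells were plated 18 h at 37 C/5% CO2, pin-dosed with compound plus Ro20-1724 medium, held 30 min at room temperature, then given cAMP-d2 and anti-cAMP-cryptate; fluorescence was read after 1 h. Fifteen concentrations, triplicate.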

[11] = target: Thyrotropin receptor (Homo sapiens) (UniProt P16473); assay: qHTS assay to identify small molecule antagonists of the thyroid stimulating hormone receptor (TSHR) signaling pathway (AID 1259385; calls by dose curve; note: nearly all actives have a fitted effect of over 20% in size)
Procedure, shortened: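 TSHR-HEK293 cells were plated and held 18 h at 37C/5% CO2, then given compound plus Ro20-1724 and stimulated with TSH at 1.5 ng/mL final. After 30 min at room temperature, cAMP was detected with cAMP-d2/anti-cAMP-cryptate (1 h) by fluorescence.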

[12] = qHTS assay to identify small molecule agonists of the estrogen receptor alpha (ER-alpha) signaling pathway in the presence of an antagonist - cell viability counter screen (AID 1259386);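 note: cells exposed to compounds for 22 h at 37 °C before the viability read; nearly all actives have a fitted effect of over 30% in size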; note: potency is the fitted concentration of half-maximal effect; for activity change, negative = cytotoxicity: series mostly up to about 92 µM
Procedure, shortened: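 Cell viability in VM7Luc4E2 cells (endogenous full-length ER-alpha) measured by CellTiter-Fluor fluorescence in the same wells as the luciferase screen. Cells pre-cultured 5 days in charcoal-stripped serum, then treated 22 h with compounds at 15 concentrations plus 10.0nM ICI-182,780.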

[13] = target: Progesterone receptor (Homo sapiens) (UniProt P06401); assay: qHTS assay to identify small molecule agonists of the progesterone receptor (PR) signaling pathway (AID 1346784; calls by dose curve; note: nearly all actives have a fitted effect of over 30% in size)
Procedure, shortened: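 HEK 293T PR-UAS-bla reporter cells, 2% charcoal-stripped FBS; 6 hr settle at 37C/5% CO2, compound (DMSO) 16 hr, LiveBLAzer B/G FRET substrate 2 hr RT, fluorescence intensity read.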

[14] = target: Progesterone receptor (Homo sapiens) (UniProt P06401); assay: qHTS assay to identify small molecule antagonists of the progesterone receptor (PR) signaling pathway (AID 1346795; active = well fitted inhibition curve with a large enough effect in the signal ratio in the repeat runs, not every such curve was filed as active; the % refers to the signal ratio)
Procedure, shortened: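 Beta-lactamase reporter, HEK293T PR-UAS-bla line; 2% charcoal-stripped FBS; 6 hr pre-incubation, 37C/5% CO2. Compound + R5020 1 nM final, 16 hr. LiveBLAzer B/G FRET substrate, 2 hr RT; fluorescence intensity read.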

[15] = qHTS assay to identify small molecule antagonists of the progesterone receptor (PR) signaling pathway - cell viability counter screen (AID 1346798); note: series mostly up to about 92 µM; nearly all actives have a fitted effect of over 50% in size
Procedure, shortened: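 Luminescence readout (CellTiter-Glo, 30 min, RT) of viability in PR-UAS-bla HEK293T cells exposed to compound and R5020 agonist for 16 hr at 37C, 5% CO2; run in the same wells as the beta-lactamase reporter read.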

[16] = qHTS assay to identify small molecule agonists of the progesterone receptor (PR) signaling pathway - cell viability counter screen (AID 1346799; calls by dose curve; note: nearly all actives have a fitted effect of over 45% in size)
Procedure, shortened: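 HEK293T PR-UAS-bla, 3,000 cells/well, 2% charcoal-stripped FBS; 6 h settle, compound 16 h at 37C/5% CO2; LiveBLAzer 2 h RT, then CellTiter-Glo 30 min RT, luminescence read.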

[17] = target: Estrogen receptor beta (Homo sapiens) (UniProt Q92731); assay: qHTS assay to identify small molecule agonists of the estrogen receptor beta (ER-beta) signaling pathway (AID 1259377; active = well fitted activation curve with a large enough effect in the signal ratio in the repeat runs, not every such curve was filed as active; the % refers to the signal ratio)
Procedure, shortened: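 Beta-lactamase reporter readout: fluorescence of LiveBLAzer B/G FRET substrate after 2 h at room temperature, following 16 h compound treatment of ER-beta-UAS-bla HEK293T cells at 37C in 2% charcoal-stripped FBS medium.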

[18] = qHTS assay to identify small molecule agonists of the sonic hedgehog signaling (Shh) pathway (AID 1259368; calls by dose curve;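 note: NIH/3T3-derived 3T3Gli1-Luc cells carrying a stable Gli1-driven firefly luciferase reporter; series mostly up to about 92 µM; nearly all actives have a fitted effect of over 15% in size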)
Procedure, shortened: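 NIH/3T3-derived 3T3Gli1-Luc cells with stably integrated Gli1-driven firefly luciferase, 2,000 cells/well, compounds added after 4 hr. Incubated 24 hr at 37C, 5% CO2; luminescence read after 30 min with luciferase reagent at room temperature.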

[19] = target: Estrogen receptor beta (Homo sapiens) (UniProt Q92731); assay: qHTS assay to identify small molecule antagonists of the estrogen receptor beta (ER-beta) signaling pathway (AID 1259378; active = well fitted inhibition curve with a large enough effect in the signal ratio in the repeat runs, not every such curve was filed as active; the % refers to the signal ratio)
Procedure, shortened: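 ER-beta-UAS-bla HEK293T (GripTite) cells in 2% charcoal-stripped FBS medium were preincubated 6 hr at 37C, dosed with compound, then stimulated with 1 nM E2 (final) for 16 hr; beta-lactamase reporter read by B/G FRET fluorescence after 2 hr substrate loading.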

[20] = qHTS assay to identify small molecule antagonists of the TGF-beta/Smad signaling pathway - cell viability counter screen (AID 1346824); note: nearly all actives have a fitted effect of over 50% in size
Procedure, shortened: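 SBE-bla HEK 293T cells were plated overnight at 37 C, then given compounds in DMSO plus TGF-beta1 (added as 0.25 ng/mL solution) for 5 hr. After the bla read, CellTiter-Glo was added to the same wells and luminescence read after 30 min at room temperature.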
% is set by controls: 0 for no effect and ±100 for the full control effect.

Chain of Estrogen receptor (Homo sapiens) (P03372 whole entry, looked up): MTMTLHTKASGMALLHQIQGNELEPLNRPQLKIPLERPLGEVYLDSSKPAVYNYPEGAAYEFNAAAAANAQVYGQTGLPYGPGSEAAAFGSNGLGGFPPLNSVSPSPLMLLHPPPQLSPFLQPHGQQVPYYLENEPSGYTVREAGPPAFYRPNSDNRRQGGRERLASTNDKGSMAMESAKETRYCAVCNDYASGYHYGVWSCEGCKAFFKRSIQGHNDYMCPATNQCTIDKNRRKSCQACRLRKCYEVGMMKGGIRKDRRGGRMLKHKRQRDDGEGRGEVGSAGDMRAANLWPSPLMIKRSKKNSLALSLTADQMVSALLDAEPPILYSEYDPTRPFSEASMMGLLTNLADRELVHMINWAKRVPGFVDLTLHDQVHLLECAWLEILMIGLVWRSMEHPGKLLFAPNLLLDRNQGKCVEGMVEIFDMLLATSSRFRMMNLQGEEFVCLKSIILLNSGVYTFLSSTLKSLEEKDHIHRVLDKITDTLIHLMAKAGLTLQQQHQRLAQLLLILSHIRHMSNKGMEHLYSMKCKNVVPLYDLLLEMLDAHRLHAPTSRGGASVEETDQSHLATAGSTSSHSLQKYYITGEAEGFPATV
Chain of Progesterone receptor (Homo sapiens) (P06401 whole entry, looked up): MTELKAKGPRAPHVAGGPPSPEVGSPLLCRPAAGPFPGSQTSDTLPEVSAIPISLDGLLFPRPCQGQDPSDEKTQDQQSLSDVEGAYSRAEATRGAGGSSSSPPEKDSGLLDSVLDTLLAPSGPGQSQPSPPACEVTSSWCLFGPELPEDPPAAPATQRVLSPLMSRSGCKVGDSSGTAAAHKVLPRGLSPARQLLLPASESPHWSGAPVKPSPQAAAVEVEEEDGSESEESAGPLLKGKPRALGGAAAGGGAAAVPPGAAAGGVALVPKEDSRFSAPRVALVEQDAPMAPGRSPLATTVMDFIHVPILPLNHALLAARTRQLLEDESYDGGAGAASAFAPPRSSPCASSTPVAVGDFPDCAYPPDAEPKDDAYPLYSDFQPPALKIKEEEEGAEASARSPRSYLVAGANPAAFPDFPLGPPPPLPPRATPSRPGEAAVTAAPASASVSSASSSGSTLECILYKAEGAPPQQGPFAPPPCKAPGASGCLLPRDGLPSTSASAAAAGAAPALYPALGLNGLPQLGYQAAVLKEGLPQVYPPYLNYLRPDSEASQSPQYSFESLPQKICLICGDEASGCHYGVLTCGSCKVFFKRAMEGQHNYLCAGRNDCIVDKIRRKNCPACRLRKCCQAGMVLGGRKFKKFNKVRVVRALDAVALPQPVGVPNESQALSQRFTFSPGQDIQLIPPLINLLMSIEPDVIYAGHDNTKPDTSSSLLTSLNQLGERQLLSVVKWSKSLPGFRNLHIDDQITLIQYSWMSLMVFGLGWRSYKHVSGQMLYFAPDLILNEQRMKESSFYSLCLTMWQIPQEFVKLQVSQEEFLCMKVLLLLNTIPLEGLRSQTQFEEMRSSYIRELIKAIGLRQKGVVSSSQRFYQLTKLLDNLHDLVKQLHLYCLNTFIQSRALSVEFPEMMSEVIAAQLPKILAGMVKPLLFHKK
Chain of Thyrotropin receptor (Homo sapiens) (P16473 whole entry, looked up): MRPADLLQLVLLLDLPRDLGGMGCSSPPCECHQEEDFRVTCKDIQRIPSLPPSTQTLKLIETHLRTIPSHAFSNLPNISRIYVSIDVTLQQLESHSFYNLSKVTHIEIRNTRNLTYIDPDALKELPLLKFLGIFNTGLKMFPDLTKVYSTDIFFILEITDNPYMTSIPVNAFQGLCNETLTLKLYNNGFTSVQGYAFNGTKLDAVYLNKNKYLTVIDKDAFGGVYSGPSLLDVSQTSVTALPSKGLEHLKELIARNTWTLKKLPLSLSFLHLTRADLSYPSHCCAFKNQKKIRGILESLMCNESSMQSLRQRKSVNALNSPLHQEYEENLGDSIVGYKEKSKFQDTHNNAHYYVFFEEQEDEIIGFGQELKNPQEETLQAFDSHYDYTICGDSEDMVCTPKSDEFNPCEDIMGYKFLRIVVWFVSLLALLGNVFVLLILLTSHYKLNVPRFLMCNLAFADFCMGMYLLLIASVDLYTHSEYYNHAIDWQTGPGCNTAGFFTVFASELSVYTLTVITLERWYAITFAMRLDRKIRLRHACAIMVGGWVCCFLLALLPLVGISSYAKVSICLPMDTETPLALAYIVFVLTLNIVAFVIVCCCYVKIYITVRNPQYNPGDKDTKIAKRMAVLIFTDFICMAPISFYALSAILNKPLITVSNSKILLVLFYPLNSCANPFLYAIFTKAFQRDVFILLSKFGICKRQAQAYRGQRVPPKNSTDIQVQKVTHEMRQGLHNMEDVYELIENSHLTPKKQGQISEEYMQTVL
Chain of Estrogen receptor beta (Homo sapiens) (Q92731 whole entry, looked up): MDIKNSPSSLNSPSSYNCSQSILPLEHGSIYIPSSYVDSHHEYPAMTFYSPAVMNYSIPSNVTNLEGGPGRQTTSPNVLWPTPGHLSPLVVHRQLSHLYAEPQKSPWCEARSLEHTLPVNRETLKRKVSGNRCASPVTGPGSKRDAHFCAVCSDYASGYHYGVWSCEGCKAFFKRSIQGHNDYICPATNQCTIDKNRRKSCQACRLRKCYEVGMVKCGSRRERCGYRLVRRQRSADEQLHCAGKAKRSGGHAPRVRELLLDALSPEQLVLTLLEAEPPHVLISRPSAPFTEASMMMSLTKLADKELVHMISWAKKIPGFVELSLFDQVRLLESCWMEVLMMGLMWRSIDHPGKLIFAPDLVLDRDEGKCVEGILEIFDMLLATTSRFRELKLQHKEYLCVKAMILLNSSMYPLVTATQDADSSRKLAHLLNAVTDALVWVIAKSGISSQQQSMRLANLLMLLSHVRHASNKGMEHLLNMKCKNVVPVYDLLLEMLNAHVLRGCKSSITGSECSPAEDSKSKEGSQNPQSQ

O=C(O)c1c(Cl)ccc(Cl)c1Cl
inactive: Potency [1] | outcome [2] | Potency [3] | Potency [4] | Potency [5] | Potency [6] | outcome [7] | outcome [8] | outcome [9] | outcome [10] | outcome [11] | Potency [12] | Potency [13] | Potency [14] | Potency [15] | Potency [16]

Cc1ccc2c(c1)c1c3n2CCNC3CCC1 (stereo not given)
inactive: Potency [1] | outcome [2] | Potency [3] | Potency [4] | Potency [5] | Potency [17] | Potency [6] | outcome [11] | Potency [12] | Potency [13] | Potency [14]

Cc1nc2ccccc2c(=O)o1
inactive: outcome [2] | Potency [3] | Potency [4] | outcome [18] | Potency [5] | Potency [17] | outcome [19] | Potency [6] | outcome [7] | outcome [8] | outcome [9] | outcome [11] | Potency [12] | Potency [13] | Potency [14] | Potency [16] | outcome [20]

CN[C@@H]1[C@H](O)[C@H](NC)[C@H]2O[C@@]3(O)C(=O)C[C@@H](C)O[C@H]3O[C@@H]2[C@H]1O
inactive: Potency [1] | outcome [2] | Potency [3] | Potency [4] | Potency [5] | Potency [6] | outcome [7] | outcome [8] | outcome [9] | outcome [10] | outcome [11] | Potency [12] | Potency [13] | Potency [14] | Potency [15] | Potency [16] | outcome [20]

Nc1c(NC/C=C\COc2cc(CN3CCCCC3)ccn2)c(=O)c1=O
inactive: activity change, negative = inhibition [1] -4.93% [at 19 µM] | activity change, negative = cytotoxicity [2] 4.37% [at 19 µM] | activity change, negative = inhibition [5] 0.103% [at 19 µM] | activity change, negative = cytotoxicity [6] -0.565% [at 19 µM] | activity change, negative = cytotoxicity [7] 1.31% [at 19 µM] | activity change, negative = cytotoxicity [8] 0.149% [at 19 µM] | cAMP activity change [10] -0.455% [at 18.9 µM] | activity change, negative = inhibition [11] -4.41% [at 19 µM] | activation [13] 1.78% [at 19 µM] | activity change, negative = inhibition [14] 9.62% [at 18.9 µM] | activity change, negative = cytotoxicity [15] 4.14% [at 18.9 µM] | activity change, negative = cytotoxicity [16] -2.25% [at 19 µM] | viability change, negative = cytotoxic [20] 0.148% [at 15.8 µM]
active: Potency [3] 5.17 µM | Potency [4] 5.17 µM

COc1cc([N+](=O)[O-])ccc1N
inactive: outcome [2] | outcome [18] | Potency [5] | Potency [17] | outcome [19] | outcome [7] | outcome [8] | outcome [9] | outcome [10] | outcome [11] | Potency [13] | Potency [15] | Potency [16] | outcome [20]
active: Potency [3] 54.5 µM | Potency [4] 54.5 µM | Potency [6] 34.4 µM | Potency [12] 38.6 µM

CCCCC(=O)N(C)C
inactive: Potency [1] | outcome [2] | Potency [3] | Potency [4] | Potency [5] | outcome [19] | outcome [7] | outcome [8] | outcome [9] | outcome [10] | outcome [11] | Potency [12] | Potency [13] | Potency [16] | outcome [20]

c1ccc(CNc2ncnc3nc[nH]c23)cc1
inactive: outcome [2] | Potency [3] | Potency [4] | outcome [18] | Potency [5] | Potency [17] | outcome [19] | Potency [6] | outcome [7] | outcome [8] | outcome [10] | outcome [11] | Potency [12] | Potency [13] | Potency [14] | outcome [20]

CO/N=C(/C(=O)N[C@@H]1C(=O)N2C(C(=O)O)=C(Cn3nnc(C)n3)CS[C@H]12)c1csc(N)n1
inactive: Potency [1] | outcome [2] | Potency [4] | outcome [18] | Potency [5] | Potency [17] | outcome [19] | Potency [6] | outcome [7] | outcome [10] | outcome [11] | Potency [12] | Potency [13] | Potency [14] | Potency [15] | Potency [16] | outcome [20]

NS(=O)(=O)c1ccccc1OC(F)(F)F
inactive: Potency [1] | outcome [2] | Potency [3] | Potency [4] | Potency [17] | outcome [19] | outcome [7] | outcome [8] | Potency [12] | Potency [14] | Potency [15] | Potency [16] | outcome [20]
